Measured values taken from PubChem BioAssay (NCATS).
Records with an inconclusive call do not appear. A call without a number means that no potency is given here. Values without a mark were called inactive. Activity calls are given as the source filed them. The call rests on the fitted dose curve; in most records, active means well fitted curve in the direction sought with a large enough effect; inconclusive means small, poorly fitted or top-dose-only effect, or another doubt; inactive means no such curve, though single readings can be large; an effect the other way counts as inactive or inconclusive.

Legend:
[1] = P-glycoprotein substrates identified in KB-3-1 adenocarcinoma cell line, qHTS therapeutic library screen (AID 1346986); further: nearly all actives have a fitted effect of over 60% in size
Outline: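 Cells seeded 500/well in DMEM/10% FCS; compounds pinned in dose-response; 72 h incubation; CellTiter-Glo added, 5 min, luminescence. KB-8-5-11 run ±tariquidar to test reversal of P-gp resistance.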

[2] = P-glycoprotein substrates identified in KB-8-5-11 adenocarcinoma cell line, qHTS therapeutic library screen (AID 1346987); further: nearly all actives have a fitted effect of over 65% in size; on activity change, negative = cytotoxicity: series mostly up to about 44 µM
Outline: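 KB-8-5-11, a colchicine-selected P-gp-overexpressing KB-3-1 subline, was grown without colchicine for the assay. Cells were seeded at 500 cells/well, dosed in concentration-response and incubated 72 h at 37 degree C, 5% CO2. Viability was read by CellTiter-Glo luminescence.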

CCCCN(CCCC)C(=O)CN1C[C@H](c2ccc3c(c2)OCO3)[C@@H](C(=O)O)[C@@H]1c1ccc(OC)cc1
Potency [1]: inactive
Potency [2]: inactive

CC(C)CC(=O)n1cc(C(N)=O)c(=O)cc1C(O)c1ccccc1 (configuration not stated)
Potency [1]: inactive
Potency [2]: inactive

COc1cc(/C=C/C(=O)OC2CC(C)=C(C(=O)O)/C2=C/CO[C@@H]2O[C@H](CO)[C@@H](O)[C@H](O)[C@H]2O)ccc1O (some centres not stated)
Potency [1]: inactive
Potency [2]: inactive

O=C(OCc1cccc(O)c1O[C@@H]1O[C@H](CO)[C@@H](O)[C@H](O)[C@H]1O)C1(O)C(=O)C2C=CC1C1C=CC(=O)C(O)(C(=O)OCc3cccc(O)c3O[C@@H]3O[C@H](CO)[C@@H](O)[C@H](O)[C@H]3O)C21 (some centres not stated)
outcome [1]: inactive [at 9.29 µM]
outcome [2]: inactive [at 9.29 µM]

COc1cc(C2c3cc(O)c(OC)cc3CC(CO)C2CO)ccc1O (configuration not stated)
Potency [1]: inactive
Potency [2]: inactive

C=CC(C)(C)O[C@@H]1O[C@H](CO[C@@H]2OC[C@](O)(CO)[C@H]2O)[C@@H](O)[C@H](O)[C@H]1O
Potency [1]: inactive
Potency [2]: inactive

CC1=C2CC3OC3(C)CCC3OC3(C)CC2OC1=O (configuration not stated)
Potency [1]: inactive
Potency [2]: inactive

CCC(=O)NS(=O)(=O)c1ccc(-c2c(-c3ccccc3)noc2C)cc1
Potency [1]: inactive
Potency [2]: inactive

CC(=O)OC(CSC1CCC(=O)OC(C)CCC(=O)C1)C(=O)O (configuration not stated)
Potency [1]: inactive
Potency [2]: inactive

C[C@@H]1C[C@H]2[C@@H]3CCC4=CC(=O)C=C[C@]4(C)[C@@]3(F)[C@@H](O)C[C@]2(C)[C@@]1(O)C(=O)COP(=O)(O)O
Potency [1]: inactive
Potency [2]: inactive

C[C@]12CC[C@@H]3c4ccc(O[C@@H]5O[C@H](C(=O)O)[C@@H](O)[C@H](O)[C@H]5O)cc4CC[C@H]3[C@@H]1CCC2=O
Potency [1]: inactive
Potency [2]: inactive

CC(=O)NC(C(=O)OC1CCC(C)(C)C2CC=C3C(=O)OCC3(O)C12C)C(C)C (configuration not stated)
Potency [1]: inactive
Potency [2]: inactive

C/C=C(\C)C(=O)O[C@H]1[C@H](O)[C@]2(COC(C)=O)[C@H](O)C[C@]3(C)C(=CCC4[C@@]5(C)CC[C@H](O[C@@H]6O[C@H](C(=O)O)[C@@H](O[C@@H]7O[C@H](CO)[C@@H](O)[C@H](O)[C@H]7O)[C@H](O)[C@H]6O[C@@H]6O[C@H](CO)[C@@H](O)[C@H](O)[C@H]6O)[C@](C)(CO)C5CC[C@]43C)[C@@H]2CC1(C)C (some centres not stated)
outcome [1]: inactive [at 9.29 µM]
activity change, negative = cytotoxicity [2]: 3.98% [at 9.29 µM]

CCCCS(=O)(=O)Nc1ncnc(OCCOc2ncc(Br)cn2)c1-c1ccc(Br)cc1
Potency [1]: inactive
Potency [2]: inactive

CC(C)(O)C1CC=C(C(=O)OCC2OC(Oc3c(O)cc(C(=O)O)cc3O)C(O)C(O)C2O)CC1 (configuration not stated)
Potency [1]: inactive
Potency [2]: inactive

CC(=O)[C@@H]1CC[C@]2(C(=O)O)CC[C@]3(C)C(CCC4[C@@]5(C)CC[C@H](O)C(C)(C)C5CC[C@]43C)C12 (some centres not stated)
Potency [1]: inactive
Potency [2]: inactive

CC1(CO)CC[C@]2(C(=O)O[C@@H]3O[C@H](CO)[C@@H](O)[C@H](O)[C@H]3O)CC[C@]3(C)C(=CCC4[C@@]5(C)C[C@H](O)[C@H](O[C@@H]6OC[C@@H](O)[C@H](O)[C@H]6O)[C@@](C)(CO)C5CC[C@]43C)C2C1 (some centres not stated)
outcome [1]: inactive [at 9.29 µM]
outcome [2]: inactive [at 9.29 µM]

Nc1ncnc2c1ncn2[C@H]1CCCO1
Potency [1]: inactive
Potency [2]: inactive

CCCn1cnc2c(NCc3ccccc3)nc(N[C@H](CC)CO)nc21
Potency [1]: inactive
Potency [2]: inactive

CC(=O)Oc1cc2c(s1)CCN([C@H](C(=O)C1CC1)c1ccccc1F)C2
Potency [1]: inactive
Potency [2]: inactive

CC(=O)NCCCCn1c2c(c3ccccc31)C(=O)NCC2
Potency [1]: inactive
Potency [2]: inactive

O=C(/C=C/c1ccc(O)cc1)OCC1=CC2OC(=O)C3=CO[C@@H](O[C@@H]4O[C@H](CO)[C@@H](O)[C@H](O)[C@H]4O)[C@H]1[C@@H]32 (some centres not stated)
Potency [1]: inactive
Potency [2]: inactive

CC(=O)OC[C@@]12[C@@H](OC(C)=O)C[C@@H](C)[C@](C)([C@@H]3C[C@H]4C=CO[C@H]4O3)[C@H]1CCC[C@]21CO1
Potency [1]: inactive
Potency [2]: inactive

COc1ccc2c(c1)O[C@H](O[C@@H]1O[C@H](CO)[C@@H](O)[C@H](O)[C@H]1O)C(=O)N2
Potency [1]: inactive
Potency [2]: inactive

CCC(NC(=O)CC(NC(=O)C(CO)NC(=O)C(CC)NC(=O)c1ccc[nH]1)c1ccccc1)C(=O)O (configuration not stated)
Potency [1]: inactive
Potency [2]: inactive

COc1cc(COC2OC(CO)C(O)C(O)C2O)cc(OC)c1O (configuration not stated)
Potency [1]: inactive
Potency [2]: inactive
